Bioassay records deposited in PubChem BioAssay by several laboratories.
S1P3 antagonist: S1P3 (human) receptor antagonism | CHO S1P3 NFAT-BLA reporter, FRET fluorescence, antagonist mode | inhibition, % at 4.98 µM | 170,000 tested, 0.27% active | AID 485;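 active means inhibition above the plate cutoff, the mean inhibition of test wells on that plate plus 3 SD, cut at about 28% in these data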;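 further: cells challenged with S1P at its EC80 of 0.8 µM; blue over green emission ratio from cleaved BLA substrate after 4 h stimulation; 0% = S1P-stimulated wells and 100% = unstimulated DMSO-only wells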
RAM network inh: blocks the yeast RAM network; inhibition, % at 50 µM; S. cerevisiae dse1pr::URA3 reporter, 5-FOA growth OD615, 2 d; analog-sensitive cbk1-as2 kinase mutant strain; 190,000 tested, 1.8% active;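 active means inhibition above a set limit, 3 SD over mean compound inhibition, cut at about 8.4% in these data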;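 further: 0% = DMSO-only wells with no growth and 100% = 10 µM 1-NA-PP1 full growth; inhibition rescues growth on 5-FOA so higher OD means more RAM inhibition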
KCC2 mod: KCC2 (human) Cl- transport modulation. KCC2 cells, thallium flux FluoZin-2 fluorescence. B-score of Tl+ flux slope (higher = more flux/activation; lower = inhibition) at 10 µM. 190,000 tested, 2.2% active. AID 1456. Q9H2X9;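 active means thallium flux slope and its plate-corrected score both differing from the plate sample mean at a set confidence after two filtering rounds, in either direction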;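 further: slope of fluorescence scaled to starting intensity during 10 to 20 s after thallium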
S1P4 agonist: activates the human S1P4 receptor; O95977; S1P4-expressing cell line, agonist reporter assay; activation, % at 4.98 µM; 220,000 tested, 0.35% active; AID 1509; in the data active means activation above about 11%;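 further: 0% = DMSO vehicle and 100% = reference agonist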
S1P4 antag: human S1P4 receptor antagonism; O95977; S1P4-expressing cells, antagonist mode, reporter read-out; inhibition, % at 4.98 µM; 220,000 tested, 0.26% active; AID 1510; in the data active means inhibition above about 29%;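 further: 0% = wells stimulated with agonist and 100% = vehicle wells without agonist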
ROMK primary: modulators of human ROMK potassium channel; P48048; B-score at 10 µM; Tet-inducible ROMK, thallium flux fluorescence; actives lie on both sides; 130,000 tested, 2% active;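 active means signal ratio slope over the read window, or its plate-corrected B-score, at least 3 SD from the plate mean, either direction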;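 further: B-score of the F/F0 ratio slope over 7 to 12 s after thallium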
KCC2 sec1: confirmation of human KCC2 transport modulators; normalised thallium flux (F/F0 slope) at 10 µM; AID 1713; 3,700 tested, 15% active; shares compounds with KCC2 mod; HEK293-KCC2, thallium flux, FluoZin2 fluorescence; active compounds read high;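 active means thallium flux slope above the same plate's solvent-only control mean plus 3 SD; inconclusive means the two replicate wells disagree; inactive means no significant difference from solvent-only control wells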
KCC2 bumet counter: thallium flux despite bumetanide block in KCC2 cells, secondary assay 3. shares compounds with KCC2 mod. HEK293-KCC2 + bumetanide/ouabain, thallium flux FluoZin2; active compounds read high. normalized thallium flux at 10 µM. 3,700 tested, 49% active. AID 1714;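 active means thallium entry rate above the same plate's blocked-transporter control wells by more than 3 SD; inconclusive means the two repeat wells disagree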;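 further: raw slope of fluorescence over initial fluorescence between 10 and 20 s after thallium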
KCC2 secondary2: confirmation of human KCC2 transport modulators; 3,700 tested, 23% active; HEK293-KCC2, thallium flux FluoZin2 fluorescence; actives lie on both sides; F/F0 rise rate, 10–20 s post-thallium; normalized thallium flux at 10 µM; shares compounds with KCC2 mod;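 active means thallium flux slope more than 3 SD above or below the plate's solvent-only control mean, mostly below; inconclusive means the two repeat wells disagreed; inactive means no significant shift from solvent-only controls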;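 further: raw slope with 0.1% DMSO as baseline and bumetanide as block control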
HEK293 Tl flux: acts in parental HEK cells, KCC2 counter-screen; 3,700 tested, 46% active; HEK293 parental cells, thallium flux FluoZin2, ouabain; baseline-ratio fluorescence slope, 10–20 s after thallium; AID 1716; shares compounds with KCC2 mod; thallium flux rate (normalised fluorescence) at 10 µM;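 active means thallium flux rate significantly above the same plate's solvent-only control wells, beyond their mean plus 3 SD; inconclusive means the two replicate wells gave conflicting results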
KCC2 retest ouab: modulates human KCC2 on retest with ouabain; shares compounds with KCC2 mod; 3,700 tested, 48% active; raw Tl+ flux slope (below DMSO = inhibition, above = activation) at 10 µM; HEK293-KCC2, thallium flux FluoZin2 fluorescence; bidirectional: low = inhibitor, high = activator;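 active means thallium flux slope beyond 3 SD from same-plate DMSO control mean in most replicates, usually higher, sometimes lower; inconclusive means repeat tests gave conflicting results; inactive means no significant difference from controls in most replicates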;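 further: slope of initial-normalized fluorescence between seconds 10 and 20 after thallium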
HEK293 Tl flux2: counter-screen for KCC2 modulators: effect in parental HEK293 cells; AID 1718; thallium flux FluoZin-2 fluorescence slope; shares compounds with KCC2 mod; thallium flux slope at 10 µM; 3,700 tested, 33% active;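 active means thallium flux slope above the same plate's solvent-control mean plus 3 SD in both duplicate wells; inconclusive means duplicate wells that disagreed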;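 further: run without ouabain in cells lacking the KCC2 cotransporter; slope of fluorescence scaled to its starting value between 10 and 20 s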
Active calls of the source: *; ? = inconclusive; . = no result given. Rows were chosen to be rich in hits. Some 5.1% of all compounds tested hit in one or more screens of this group.

SMILES	S1P3 antagonist	RAM network inh	KCC2 mod	S1P4 agonist	S1P4 antag	ROMK primary	KCC2 sec1	KCC2 bumet counter	KCC2 secondary2	HEK293 Tl flux	KCC2 retest ouab	HEK293 Tl flux2
O=C(/C=C/c1ccccc1Cl)c1ccc(O)cc1	2	.	0.34	1	-10	.	.	.	.	.	.	.
C/C(=N\NC(=S)NC(C)C)c1ccccc1OC(F)F	-6	0	6*	2	-6	-0.052	0.0062	0.0097*	0.033	0.012*	0.022	0.015*
Oc1oc(-c2ccccc2)nc1/C=N/c1nccs1	8	6	14*	4	-19	.	0.016*	0.082*	0.032	0.017*	0.044*	0.012*
Cc1ccc(Nc2c([N+](=O)[O-])c(=O)oc3ccccc23)cc1C	1	3	-2.8*	-1	-8	0.13	0.018	0.0042	0.03	?	0.014	0.009
c1ccc(CC(Nc2ccccn2)c2ccccc2)cc1 (stereo unspecified)	8	-1	-0.43	0	7	-0.25	.	.	.	.	.	.
COc1ccc(CN(C(=O)c2cc3ccccc3oc2=O)C2CCCC2)cc1	.	0	-5.1*	2	-20	-0.89	0.0077	0.0043	0.031	?	?	0.011
COc1ccccc1NC(=S)NC(=O)c1c(-c2ccccc2Cl)noc1C	-1	6	3.7*	0	13	1	0.012	0.028*	0.036	?	0.03*	?
CC1CCN(C2(O)C(=O)Nc3ccc(Br)cc32)CC1 (stereo unspecified)	16	1	-0.86	-3	9	1.1	.	.	.	.	.	.
O=S(=O)(c1ccc(Cl)cc1)N1CCC(N2CCOCC2)CC1	.	2	0.66	-2	-12	-0.031	.	.	.	.	.	.
CC(=O)c1ccc(O)c(CSC2=NCCS2)c1	10	0	0.063	-2	-10	0.28	.	.	.	.	.	.
Cc1ccc(N=Nc2c(C)[nH]n(C(N)=S)c2=O)cc1C	-10	1	16*	1	-10	-0.25	0.0084	0.067*	0.031	0.021*	0.06*	0.009
O=C(O)CNC(=O)C12CC3CC(CC(Cl)(C3)C1)C2	-14	1	-0.36	0	0	1	.	.	.	.	.	.
CC(C)=CCN1CCN(Cc2cnc(C)s2)CC1CCO (stereo unspecified)	1	1	1.7	-1	1	2.8	.	.	.	.	.	.
Cc1ccc(N2C(=O)c3ccccc3C2C(=O)c2ccc(C)c(C)c2O)cc1 (stereo unspecified)	23	.	.	0	13	.	.	.	.	.	.	.
O=C1N=C(N2CCOCC2)S/C1=C\c1ccncc1	10	.	-0.39	-1	-24	.	.	.	.	.	.	.
COc1ccc2c(c1O)C(=O)c1ccccc1C2=O	-17	2	-1.3	1	-15	.	.	.	.	.	.	.
CCOc1ccc2nc(SC3CC(=O)N(c4ccc(OC)cc4OC)C3=O)sc2c1 (stereo unspecified)	-17	4	5.8*	-1	-8	1.2	0.007	0.013*	0.035	0.014*	?	0.017*
COC(=O)C(C)(C)ONC(=O)Nc1ccc(Br)cc1	2	0	0.064	-1	6	-0.22	.	.	.	.	.	.
O=C(COC(=O)CCc1nc2ccccc2c(=O)[nH]1)Nc1ccc2c(c1)OCO2	-15	.	0.018	2	1	.	.	.	.	.	.	.
CCc1ccc(Nc2nnc(SCC(=O)NCCN3C(=O)CSC3=O)s2)cc1	-16	3	-3.7*	-1	-10	0.00046	0.007	0.0053	0.03	0.0067	?	0.0094
Cn1c(NC(=O)Cc2ccc(F)cc2)cc(=O)n(C)c1=O	-8	1	1.1	0	-7	.	.	.	.	.	.	.
CSc1nsc(SC)c1C(=O)N1CCN(S(=O)(=O)c2ccc(C)cc2)C1C (stereo unspecified)	-9	0	-0.49	1	5	.	.	.	.	.	.	.
COc1ccc(OC)c(CC(NC(C)=O)C(=O)NC2CCN(c3c(Cc4ccccc4)c(C)nc4ncnn34)CC2)c1 (stereo unspecified)	-2	1	-2.9	1	14	0.0058	.	.	.	.	.	.
O=C(O)CCn1c(SCc2ccccc2)nc2ccccc21	22	0	-4.2*	-1	-13	0.094	0.0079	0.0059	0.035	0.0072	0.015*	0.01
O=C(NCCc1ccc(F)cc1)c1cc(=O)c2ccccc2o1	-11	1	-0.84	0	-18	-0.19	.	.	.	.	.	.
SMILES	S1P3 antagonist	RAM network inh	KCC2 mod	S1P4 agonist	S1P4 antag	ROMK primary	KCC2 sec1	KCC2 bumet counter	KCC2 secondary2	HEK293 Tl flux	KCC2 retest ouab	HEK293 Tl flux2
CCOC(=O)c1sc(Nc2nc3c(OC)cccc3s2)nc1C	-16	4	26*	0	-15	-0.059	0.0082	0.012*	0.041*	0.025*	0.038*	0.018*
CCSc1nc2c(c(=O)[nH]c(=O)n2C)n1C/C=C(/C)Cl	-3	0	7*	0	8	0.27	0.0088	0.0066	0.033	0.007	0.02	0.01
CC(=O)Oc1ccc(/C=N/NS(=O)(=O)c2ccccc2)cc1	-7	2	1.1	-1	2	-0.55	.	.	.	.	.	.
CCCn1c(=S)[nH]c2cc(Cl)ccc21	-5	.	55*	2	-16	.	0.042*	0.088*	0.049*	0.047*	0.051*	0.045*
COc1ccccc1Nc1ncc(C(=O)N2CCN(Cc3ccc(OC)c(OC)c3OC)CC2)c2ccccc12	-28	1	0.037	0	0	0.44	.	.	.	.	.	.
CCOc1ccc(NC(=O)c2cc(SC)ccc2Cl)cc1	14	2	-0.019	0	-22	.	.	.	.	.	.	.
C/C(=C\c1ccccc1)C(=O)NCCCn1ccnc1	-5	1	0.45	2	-10	0.69	.	.	.	.	.	.
CCOc1ccc(N(C(=O)Cn2nnc3ccccc32)C(C(=O)NC(C)(C)CC)c2cccn2C)cc1 (stereo unspecified)	.	2	-0.3	1	-15	.	.	.	.	.	.	.
O=C(CSc1nnc(Cc2ccccc2)o1)c1cc(F)ccc1F	-31	3	-7.1*	-1	7	-0.17	0.0039*	0.0046	0.02*	?	0.012*	0.0099
O=C(Cn1cnc2c(nnn2Cc2ccc(F)cc2)c1=O)N1CCN(c2ccccc2)CC1	-2	-1	.	-1	-12	-1.4	0.0068	0.0044	0.024*	0.0076	?	0.011
CNC(=O)CN(c1cccc(Br)c1)S(C)(=O)=O	13	0	1.8	0	-14	0.74	0.015	0.0045	0.027	0.0074	0.016	0.011
